# Measurements published in PubChem BioAssay (NCATS).
# Unmarked numbers belong to inactive results. Inconclusive results are not listed. A call without a number means that no potency is given here. Calls of active or inactive are those of the source. Unless noted, the call rests on the fitted dose curve; in most records, active means well fitted curve in the direction sought with a large enough effect; inconclusive means small, poorly fitted or top-dose-only effect, or another doubt; inactive means no such curve, though single readings can be large; an effect the other way counts as inactive or inconclusive.
# What was measured:
# [1] = Confirmation and Secondary Assay for Modulators of Hemoglobin Beta Chain Splicing at IVS2 654 locus (AID 910);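 further: HeLa cells stably carrying EGFP split by mutant beta-globin IVS2-654 intron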
# Method in brief: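 HeLa cells stably expressing EGFP interrupted by β-globin IVS2-654 intron, seeded overnight in Opti-MEM/2% FCS, then treated 2 days at 37 °C. Restored splicing read as total peak GFP intensity per well by laser scanning cytometry (488 nm excitation, 500–520 nm emission); 500 nM antisense PNA as control.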
# [2] = Cell Viability - LYMP2-001 (AID 921);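 further: series mostly up to about 92 µM; cells exposed to compound for 24 h at 37 °C; nearly all actives have a fitted effect of over 70% in size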
# Method in brief: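 CellTiter-Glo luminescence (intracellular ATP) after 24 hr compound exposure at 37 C, 2500 lymphoblastoid cells/well in complete medium. AC50 fitted with standard Hill equation; tetraoctylammonium bromide positive control.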
# [3] = Confirmation and Secondary Assay for Modulators of Hemoglobin Beta Chain Splicing at IVS2 705 locus (AID 930);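 further: HeLa cells stably expressing the EGFP-705 splicing reporter; GFP fluorescence per well restored by corrected splicing of the IVS2-705 intron in EGFP; series mostly up to about 46 µM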
# Method in brief: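 Secondary splice-site specificity test uses HeLa expressing CMV-driven EGFP interrupted by IVS2-705; cells were treated 2 days at 37C with 500 nM antisense PNA as positive control.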
# [4] = MultiTox-Fluor Cytotoxicity Assay - LYMP1-001 - Dead Cells (AID 946)
# Method in brief: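 AC50 from Hill fit of concentration-response; data normalized to DMSO (basal) and 15 uM tetraoctylammonium bromide (100%). LYMP1-001 lymphoblastoid cells, 2500/well, 16 hr compound at 37 C; dead-cell protease fluorescence, Ex/Em 485/520.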
# [5] = MultiTox-Fluor Cytotoxicity Assay - LYMP1-001 - Live Cells (AID 947)
# [6] = Cell Viability - LYMP1-002 - Assay at 16 hr (AID 948)
# Method in brief: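 LYMP1-002 human lymphoblastoid cells, 2500/well; 5 hr 37 C; cpd 16 hr 37 C; CellTiter-Glo 30 min RT; luminescence (ATP). Concentration-response, Hill-fit AC50. Pos ctrl tetraoctylammonium bromide.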
# [7] = MultiTox-Fluor Cytotoxicity Assay - LYMP1-002 - Live Cells (AID 955);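 further: cells exposed to compound for 16 hours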
# Method in brief: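 After 16 h compound exposure at 37 C, live LYMP1-002 lymphoblastoid cells (2500/well) were quantified by cleavage of cell-permeant GF-AFC substrate, read at 405/510 nm after 60 min. Concentration-response fitted with Hill equation for AC50.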
# [8] = MultiTox-Fluor Cytotoxicity Assay - LYMP1-003 - Dead Cells (AID 961); further: nearly all actives have a fitted effect of over 70% in size
# Method in brief: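 Human lymphoblastoid LYMP1-003 cells (2500/well) were treated with compounds for 16 hr at 37 C in complete medium. Dead-cell protease release was read by bis-AAF-R110 fluorescence (Ex/Em 485/520). AC50 came from Hill fits, normalized to DMSO and 15 uM tetraoctylammonium bromide.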
# [9] = MultiTox-Fluor Cytotoxicity Assay - LYMP1-002 - Dead Cells (AID 960); further: nearly all actives have a fitted effect of over 60% in size
# Method in brief: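 Dead-cell fluorescence (Ex/Em 485/520) after 16 h compound exposure at 37 C of LYMP1-002 lymphoblastoid cells in complete medium; AC50 by Hill equation, with data scaled between DMSO and 15 uM tetraoctylammonium bromide.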
# [10] = biological target: Muscarinic acetylcholine receptor M1 (Rattus norvegicus) (UniProt P08482); experiment: qHTS Assay for Antagonists of Acetylcholine Muscarinic M1 Receptor: Measurement of IP-One Response (AID 944); further: nearly all actives have a fitted effect of over 75% in size; further: potency means the concentration at half of the fitted maximal effect
# Method in brief: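 IP1 accumulation measured via TR-FRET between d2-IP1 and Eu-cryptate anti-IP1 antibody after carbachol (200 nM, EC80) stimulation for 30 min; rat M1-transfected CHO cells received compound 10 min before agonist.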
# [11] = biological target: Pyruvate kinase (Leishmania mexicana) (UniProt Q27686); experiment: qHTS Validation Assay for Inhibitors of Leishmania Mexicana Pyruvate Kinase (AID 945)
# Method in brief: (§1)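 Read-out: luminescence from PKLight stop/detection reagent, data normalized to DMSO. Reaction: 0.2 nM E451W LmPYK, 0.5 mM PEP, 0.1 mM ADP, pH 7.2, 1 h room temperature.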
# [12] = biological target: Pyruvate kinase PKM (Homo sapiens) (UniProt P14618); experiment: qHTS Assay for Activators of Human Muscle Pyruvate Kinase (AID 954; active means well fitted curve in the direction sought with a large enough effect, not every such curve was filed as active)
# Method in brief: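 A coupled luminescent readout tracked ATP made from ADP by purified PKM2. Final conditions included 0.1 nM enzyme, PEP and ADP at 0.5 and 0.1 mM, pH 7.2 imidazole buffer with BSA, and a one-hour room-temperature reaction.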
# [13] = biological target: Muscarinic acetylcholine receptor M1 (Rattus norvegicus) (UniProt P08482); experiment: qHTS Assay for Antagonists of Acetylcholine Muscarinic M1 Receptor: Kinetic Measurement of Intracellular Calcium Response (AID 943); further: nearly all actives have a fitted effect of over 75% in size; further: potency means the concentration at half of the fitted maximal effect
# Method in brief: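 Antagonism measured as reduction of carbachol-evoked (EC80, 100 nM final) calcium flux in rat M1-CHO cells after 10 min compound exposure. Fluo-4 signal read kinetically; ratio of maximal to basal fluorescence.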
# [14] = qHTS Assay for Identification of Small Molecule Agonists for Hypoxia Response Element Signaling Pathway (AID 914; active means well fitted activation curve with a large enough effect in the signal ratio, with a control signal flat, not every such curve was filed as active; the % refers to the signal ratio); details: ME-180 (cervical carcinoma) HRE-bla reporter, beta-lactamase ratio, CoCl2, 17 h; active compounds read high
# Method in brief: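 qHTS titration; ME-180 HRE-bla cells; EC50 CoCl2 co-treatment, 17 h at 37 degrees Celsius; CCF4 dye, ex 405nm, em 460nm and 530nm; %Activity from ratio; AC50.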
# [15] = qHTS Assay for Identification of Small Molecule Agonists for Thrombopoietin (TPO) Signaling Pathway (AID 917)
# Method in brief: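 Ba/F3 (mouse) + hTPO receptor + GpIIb-promoter luciferase; IL-3 withdrawn overnight; compound + 26 pM TPO (EC50), 24 hrs, 37 C, 5% CO2; Steadylite luminescence, 10 min RT.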
# [16] = biological target: Pyruvate kinase (Leishmania mexicana) (UniProt Q27686); experiment: qHTS Validation Assay for Activators of Leishmania Mexicana Pyruvate Kinase (AID 959)
# Method in brief: as §1
# Pyruvate kinase (Leishmania mexicana), sequence (Q27686 2-499 E452W): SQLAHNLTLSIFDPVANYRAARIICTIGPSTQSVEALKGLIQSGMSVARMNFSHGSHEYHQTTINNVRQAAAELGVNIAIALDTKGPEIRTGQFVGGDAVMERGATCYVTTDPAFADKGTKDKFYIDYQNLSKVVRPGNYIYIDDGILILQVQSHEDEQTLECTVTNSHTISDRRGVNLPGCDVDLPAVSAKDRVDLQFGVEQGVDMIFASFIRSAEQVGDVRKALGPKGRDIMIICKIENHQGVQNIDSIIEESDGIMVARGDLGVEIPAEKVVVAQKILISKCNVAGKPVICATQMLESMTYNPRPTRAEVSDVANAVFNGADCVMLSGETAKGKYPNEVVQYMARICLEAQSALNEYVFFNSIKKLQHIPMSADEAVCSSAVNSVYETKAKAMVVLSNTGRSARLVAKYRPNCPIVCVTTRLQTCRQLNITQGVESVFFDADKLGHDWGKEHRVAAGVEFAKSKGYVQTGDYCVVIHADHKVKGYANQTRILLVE
# Muscarinic acetylcholine receptor M1 (Rattus norvegicus), sequence (P08482 whole entry, looked up): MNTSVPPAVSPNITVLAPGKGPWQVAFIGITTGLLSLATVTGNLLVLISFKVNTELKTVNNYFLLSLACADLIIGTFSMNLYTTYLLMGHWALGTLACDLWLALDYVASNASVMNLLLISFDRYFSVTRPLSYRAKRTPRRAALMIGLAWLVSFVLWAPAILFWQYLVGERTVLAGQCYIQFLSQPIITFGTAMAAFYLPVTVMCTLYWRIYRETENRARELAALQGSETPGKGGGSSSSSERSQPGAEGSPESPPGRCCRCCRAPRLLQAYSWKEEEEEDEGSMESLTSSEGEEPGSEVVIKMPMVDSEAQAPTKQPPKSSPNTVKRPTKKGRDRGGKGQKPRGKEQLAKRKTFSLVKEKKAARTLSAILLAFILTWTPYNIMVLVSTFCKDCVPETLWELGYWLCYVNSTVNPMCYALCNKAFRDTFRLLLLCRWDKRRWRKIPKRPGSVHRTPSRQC
# Pyruvate kinase PKM (Homo sapiens), sequence (P14618 whole entry, looked up): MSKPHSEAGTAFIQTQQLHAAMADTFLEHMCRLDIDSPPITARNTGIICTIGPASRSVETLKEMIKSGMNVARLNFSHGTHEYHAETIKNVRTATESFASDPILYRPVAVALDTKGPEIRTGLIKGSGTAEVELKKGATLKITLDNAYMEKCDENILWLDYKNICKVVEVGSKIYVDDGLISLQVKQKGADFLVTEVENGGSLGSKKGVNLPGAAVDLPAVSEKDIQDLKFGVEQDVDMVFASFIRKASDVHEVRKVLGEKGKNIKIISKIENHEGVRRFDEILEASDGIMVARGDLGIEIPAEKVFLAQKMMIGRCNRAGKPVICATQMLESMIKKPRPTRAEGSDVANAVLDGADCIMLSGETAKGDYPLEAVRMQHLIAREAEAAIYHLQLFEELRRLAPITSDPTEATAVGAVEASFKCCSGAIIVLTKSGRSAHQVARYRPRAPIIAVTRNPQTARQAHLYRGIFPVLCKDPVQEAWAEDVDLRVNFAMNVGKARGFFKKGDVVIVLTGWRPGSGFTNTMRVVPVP
smiles,measurement,setting,value
COc1cc(CNC(=O)CCCC/C=C/C(C)C)ccc1O,outcome,[1],inactive
same,Potency,[2],inactive
same,outcome,[3],inactive
same,Potency,[4],inactive
same,Potency,[5],inactive
same,Potency,[6],inactive
same,Potency,[7],inactive
same,Potency,[8],inactive
CN1C2CCC1CC(OC(=O)C(O)c1ccccc1)C2 (stereo unspecified),outcome,[1],inactive
same,outcome,[3],inactive
O=C1CN(/N=C/c2ccc([N+](=O)[O-])o2)C(=O)N1,outcome,[1],inactive
same,Potency,[2],inactive
same,outcome,[3],inactive
same,Potency,[4],inactive
same,Potency,[6],inactive
same,Potency,[7],inactive
same,Potency,[9],inactive
same,Potency,[8],inactive
CCCCCCOc1ccccc1C(N)=O,outcome,[1],inactive
same,outcome,[3],inactive
NCCSSCCN,outcome,[1],inactive
same,outcome,[3],inactive
same,Potency,[10],inactive
same,Potency,[11],inactive
same,outcome,[12],inactive
O=C(/C=C/c1ccc(O)cc1)c1ccc(O)cc1O,outcome,[1],inactive
same,outcome,[3],inactive
O=c1[nH]c2cc(Cl)c(Cl)cc2[nH]c1=O,outcome,[1],inactive
same,outcome,[3],inactive
same,Potency,[13],inactive
same,Potency,[10],inactive
same,Potency,[11],inactive
same,outcome,[12],inactive
CC(N)C(=O)OC(C)(C)Cc1ccc(Cl)cc1 (stereo unspecified),outcome,[1],inactive
same,outcome,[3],inactive
Nc1nc(Cl)nc2c1ncn2[C@@H]1O[C@H](CO)[C@@H](O)[C@H]1O,outcome,[1],inactive
same,outcome,[3],inactive
Oc1c(Br)cc(Br)c2cccnc12,outcome,[1],inactive
same,outcome,[3],inactive
COc1cccc(OC)c1OCCNCC1COc2ccccc2O1 (stereo unspecified),outcome,[1],inactive
same,outcome,[3],inactive
CN1CCc2cccc3c2C1Cc1ccc(O)c(O)c1-3 (stereo unspecified),outcome,[1],inactive
same,outcome,[3],inactive
CC(C)NCC(O)COc1cccc2ccccc12 (stereo unspecified),outcome,[1],inactive
same,Potency,[2],inactive
same,outcome,[3],inactive
same,Potency,[4],inactive
same,Potency,[5],inactive
same,Potency,[6],inactive
same,Potency,[7],inactive
same,Potency,[8],inactive
CC1OC1P(=O)(O)O (stereo unspecified),outcome,[1],inactive
same,outcome,[3],inactive
Nc1ccc(C(=O)O)c(O)c1,outcome,[1],inactive
same,outcome,[3],inactive
O=c1cc(-c2ccccc2)oc2c(O)c(O)ccc12,outcome,[1],inactive
same,outcome,[3],inactive
NCCCS(=O)(=O)O,outcome,[1],inactive
same,outcome,[3],inactive
same,Potency,[13],inactive
same,Potency,[10],inactive
same,Potency,[11],inactive
same,outcome,[12],inactive
C[N+]1(C)CCC(OC(=O)C(c2ccccc2)c2ccccc2)CC1,activation,[14],0.751%
same,Potency,[15],inactive
same,Potency,[13],0.0158 µM (active)
same,Potency,[10],0.0112 µM (active)
same,Potency,[11],inactive
same,outcome,[12],inactive
O=C(/C=C/c1ccc(O)c(O)c1)OCCc1ccccc1,outcome,[1],inactive
same,outcome,[3],inactive
O=C(Nc1cccc(C(=O)Nc2ccc(S(=O)(=O)O)c3cc(S(=O)(=O)O)cc(S(=O)(=O)O)c23)c1)Nc1cccc(C(=O)Nc2ccc(S(=O)(=O)O)c3cc(S(=O)(=O)O)cc(S(=O)(=O)O)c23)c1,activation,[14],-24.7%
same,Potency,[15],inactive
same,Potency,[13],inactive
same,Potency,[11],inactive
same,outcome,[12],inactive
same,Potency,[16],0.398 µM (active)
Cc1c(N)c(=O)n(-c2ccccc2)n1C,outcome,[1],inactive
same,outcome,[3],inactive
O=C(OCc1ccccc1)c1ccccc1,outcome,[1],inactive
same,outcome,[3],inactive
